Test results from the supplement of paper PMC12819154, “High-throughput peptide-centric local stability assay extends protein–ligand identification to membrane proteins, tissues and bacteria” (Nature Structural & Molecular Biology, 2025).

Key:
[1] = compound: T1, CN[C@@H]1C[C@H]2O[C@@](C)([C@@H]1OC)n1c3ccccc3c3c4c(c5c6ccccc6n2c5c31)C(=O)NC4 [staurosporine]; assay: log2 fold change of tryptic peptide abundance, ligand vs vehicle (limited proteolysis) (log2 ratio); higher = more trypsin-susceptible (destabilized); details: ligand concentration: 20 uM; sample: K562 cleared lysate; digestion: 4 min, 22 C (HT-PELSA RT4min, Orbitrap Astral)
[2] = compound: T1, staurosporine; assay: as above; details: ligand concentration: 20 uM; sample: mouse liver crude lysate; replicate design: treated separately

UniProt P35917, sequence (P35917 whole entry): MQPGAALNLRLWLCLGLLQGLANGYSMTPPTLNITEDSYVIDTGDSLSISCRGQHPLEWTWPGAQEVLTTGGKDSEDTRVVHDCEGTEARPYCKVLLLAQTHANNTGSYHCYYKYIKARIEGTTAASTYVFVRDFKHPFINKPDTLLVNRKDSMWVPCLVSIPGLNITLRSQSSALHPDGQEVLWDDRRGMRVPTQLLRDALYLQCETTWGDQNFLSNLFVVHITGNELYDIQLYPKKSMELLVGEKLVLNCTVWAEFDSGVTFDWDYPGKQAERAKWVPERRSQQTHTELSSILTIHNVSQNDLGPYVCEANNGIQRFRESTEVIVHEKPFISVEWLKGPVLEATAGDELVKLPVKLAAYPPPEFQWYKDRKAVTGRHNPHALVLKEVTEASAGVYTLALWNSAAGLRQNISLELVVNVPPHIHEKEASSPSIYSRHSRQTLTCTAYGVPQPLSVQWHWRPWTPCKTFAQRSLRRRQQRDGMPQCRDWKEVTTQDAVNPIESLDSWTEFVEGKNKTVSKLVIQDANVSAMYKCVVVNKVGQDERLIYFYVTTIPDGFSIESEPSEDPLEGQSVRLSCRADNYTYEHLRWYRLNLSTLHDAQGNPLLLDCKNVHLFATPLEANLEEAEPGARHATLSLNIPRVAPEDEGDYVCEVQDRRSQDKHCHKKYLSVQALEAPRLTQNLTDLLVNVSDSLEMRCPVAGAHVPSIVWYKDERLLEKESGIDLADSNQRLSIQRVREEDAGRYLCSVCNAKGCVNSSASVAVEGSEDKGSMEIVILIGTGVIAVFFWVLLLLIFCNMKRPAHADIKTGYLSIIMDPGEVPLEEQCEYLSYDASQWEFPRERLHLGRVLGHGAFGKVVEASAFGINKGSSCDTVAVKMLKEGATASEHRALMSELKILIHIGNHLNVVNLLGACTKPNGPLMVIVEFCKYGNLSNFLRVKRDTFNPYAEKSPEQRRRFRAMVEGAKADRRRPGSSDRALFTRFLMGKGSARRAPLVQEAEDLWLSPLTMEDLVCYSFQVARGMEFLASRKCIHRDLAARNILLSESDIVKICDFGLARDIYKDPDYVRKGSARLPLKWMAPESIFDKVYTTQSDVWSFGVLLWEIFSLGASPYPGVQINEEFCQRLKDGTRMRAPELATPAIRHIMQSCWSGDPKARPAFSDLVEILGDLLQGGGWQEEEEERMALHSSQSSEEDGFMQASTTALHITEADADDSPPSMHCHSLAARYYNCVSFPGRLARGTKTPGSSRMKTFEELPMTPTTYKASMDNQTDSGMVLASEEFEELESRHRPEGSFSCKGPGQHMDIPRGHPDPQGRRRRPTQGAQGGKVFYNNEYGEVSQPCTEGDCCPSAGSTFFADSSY
UniProt Q91YH5, sequence (Q91YH5 whole entry): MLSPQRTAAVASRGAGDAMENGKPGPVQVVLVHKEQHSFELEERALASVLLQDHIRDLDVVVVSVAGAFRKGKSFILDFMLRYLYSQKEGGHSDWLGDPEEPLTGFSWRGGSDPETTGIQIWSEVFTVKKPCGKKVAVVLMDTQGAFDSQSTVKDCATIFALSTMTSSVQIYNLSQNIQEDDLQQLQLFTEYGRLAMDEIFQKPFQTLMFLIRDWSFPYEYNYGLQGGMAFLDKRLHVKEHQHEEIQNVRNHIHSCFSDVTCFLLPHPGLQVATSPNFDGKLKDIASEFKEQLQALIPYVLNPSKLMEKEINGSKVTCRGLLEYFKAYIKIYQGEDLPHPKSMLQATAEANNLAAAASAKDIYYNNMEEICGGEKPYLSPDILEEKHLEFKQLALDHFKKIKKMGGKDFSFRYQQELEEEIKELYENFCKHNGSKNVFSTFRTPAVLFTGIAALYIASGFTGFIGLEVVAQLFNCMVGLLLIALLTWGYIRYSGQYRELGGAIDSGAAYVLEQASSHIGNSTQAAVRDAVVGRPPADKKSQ
UniProt Q8BRK8, sequence (Q8BRK8 whole entry): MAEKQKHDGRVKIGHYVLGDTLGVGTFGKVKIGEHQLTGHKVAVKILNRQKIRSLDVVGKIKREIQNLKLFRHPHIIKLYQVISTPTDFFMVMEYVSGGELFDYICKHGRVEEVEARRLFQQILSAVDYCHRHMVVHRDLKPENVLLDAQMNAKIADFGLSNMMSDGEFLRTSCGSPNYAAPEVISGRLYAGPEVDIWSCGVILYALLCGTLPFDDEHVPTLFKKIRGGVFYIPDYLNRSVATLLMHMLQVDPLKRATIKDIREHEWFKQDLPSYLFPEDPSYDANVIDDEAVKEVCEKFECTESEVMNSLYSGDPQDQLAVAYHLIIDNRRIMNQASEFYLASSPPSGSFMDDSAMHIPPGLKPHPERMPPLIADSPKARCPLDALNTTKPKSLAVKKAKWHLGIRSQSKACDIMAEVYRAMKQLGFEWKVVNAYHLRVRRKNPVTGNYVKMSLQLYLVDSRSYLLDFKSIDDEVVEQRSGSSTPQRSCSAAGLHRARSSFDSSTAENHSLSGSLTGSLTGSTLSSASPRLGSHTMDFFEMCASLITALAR
UniProt O35493, sequence (O35493 whole entry, looked up): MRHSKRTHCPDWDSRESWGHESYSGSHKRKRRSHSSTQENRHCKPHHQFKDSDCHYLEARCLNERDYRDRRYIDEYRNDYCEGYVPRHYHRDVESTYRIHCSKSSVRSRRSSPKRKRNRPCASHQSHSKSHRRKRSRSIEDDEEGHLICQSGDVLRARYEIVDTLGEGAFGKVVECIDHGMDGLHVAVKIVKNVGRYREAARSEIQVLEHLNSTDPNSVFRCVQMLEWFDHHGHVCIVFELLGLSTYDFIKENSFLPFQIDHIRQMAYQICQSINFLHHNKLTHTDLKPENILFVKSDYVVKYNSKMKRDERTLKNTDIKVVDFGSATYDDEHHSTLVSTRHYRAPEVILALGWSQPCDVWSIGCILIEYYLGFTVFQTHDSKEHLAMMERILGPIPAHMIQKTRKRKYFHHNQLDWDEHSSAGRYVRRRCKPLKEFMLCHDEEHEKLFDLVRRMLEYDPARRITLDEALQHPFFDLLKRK
UniProt P36552, sequence (P36552 whole entry): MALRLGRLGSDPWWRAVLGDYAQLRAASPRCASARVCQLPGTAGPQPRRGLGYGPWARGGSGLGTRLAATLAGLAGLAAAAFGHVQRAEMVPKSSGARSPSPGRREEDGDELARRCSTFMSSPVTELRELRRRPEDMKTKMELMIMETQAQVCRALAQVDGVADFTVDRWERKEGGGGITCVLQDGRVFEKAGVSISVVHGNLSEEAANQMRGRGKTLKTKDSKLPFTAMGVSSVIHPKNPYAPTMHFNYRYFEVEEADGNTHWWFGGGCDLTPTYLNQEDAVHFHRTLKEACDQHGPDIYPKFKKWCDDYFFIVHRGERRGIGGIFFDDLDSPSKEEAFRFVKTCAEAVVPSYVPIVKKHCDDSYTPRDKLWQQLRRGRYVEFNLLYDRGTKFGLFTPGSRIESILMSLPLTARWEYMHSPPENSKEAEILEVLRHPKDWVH
UniProt Q8C9S4, sequence (Q8C9S4 whole entry): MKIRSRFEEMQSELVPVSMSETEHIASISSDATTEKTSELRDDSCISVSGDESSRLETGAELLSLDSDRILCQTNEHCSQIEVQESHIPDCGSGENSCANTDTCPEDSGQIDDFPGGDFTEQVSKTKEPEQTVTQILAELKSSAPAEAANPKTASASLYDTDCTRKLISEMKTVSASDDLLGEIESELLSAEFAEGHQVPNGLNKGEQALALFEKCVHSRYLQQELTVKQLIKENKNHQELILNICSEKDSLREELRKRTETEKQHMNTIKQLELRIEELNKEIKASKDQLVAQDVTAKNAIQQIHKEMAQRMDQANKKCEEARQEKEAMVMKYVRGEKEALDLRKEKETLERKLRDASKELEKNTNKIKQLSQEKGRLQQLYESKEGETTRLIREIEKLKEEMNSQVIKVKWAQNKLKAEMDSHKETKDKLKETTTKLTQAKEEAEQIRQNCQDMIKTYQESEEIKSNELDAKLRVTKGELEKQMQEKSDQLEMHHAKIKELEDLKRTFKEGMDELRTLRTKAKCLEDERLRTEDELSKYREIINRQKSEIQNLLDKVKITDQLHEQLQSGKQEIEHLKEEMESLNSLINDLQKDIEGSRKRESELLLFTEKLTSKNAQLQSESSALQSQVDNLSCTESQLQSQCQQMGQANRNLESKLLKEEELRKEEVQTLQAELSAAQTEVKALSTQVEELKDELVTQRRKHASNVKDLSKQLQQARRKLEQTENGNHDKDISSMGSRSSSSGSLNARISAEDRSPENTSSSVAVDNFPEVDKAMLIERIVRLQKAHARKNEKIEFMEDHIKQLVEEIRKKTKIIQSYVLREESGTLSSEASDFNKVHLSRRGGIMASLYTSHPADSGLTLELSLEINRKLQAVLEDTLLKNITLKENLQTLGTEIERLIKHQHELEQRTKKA
UniProt Q91Y86, sequence (Q91Y86 whole entry): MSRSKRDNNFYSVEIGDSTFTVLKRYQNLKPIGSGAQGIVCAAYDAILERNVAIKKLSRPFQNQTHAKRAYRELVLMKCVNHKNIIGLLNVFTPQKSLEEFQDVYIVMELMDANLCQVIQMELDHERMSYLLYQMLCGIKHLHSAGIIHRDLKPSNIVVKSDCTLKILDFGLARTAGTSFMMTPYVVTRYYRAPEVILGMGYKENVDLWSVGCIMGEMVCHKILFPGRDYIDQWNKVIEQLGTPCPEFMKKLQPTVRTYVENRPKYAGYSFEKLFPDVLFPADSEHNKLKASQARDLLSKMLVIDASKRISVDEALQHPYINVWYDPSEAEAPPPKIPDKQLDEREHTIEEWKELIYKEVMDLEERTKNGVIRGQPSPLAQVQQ
UniProt Q9JHU3, sequence (Q9JHU3 whole entry): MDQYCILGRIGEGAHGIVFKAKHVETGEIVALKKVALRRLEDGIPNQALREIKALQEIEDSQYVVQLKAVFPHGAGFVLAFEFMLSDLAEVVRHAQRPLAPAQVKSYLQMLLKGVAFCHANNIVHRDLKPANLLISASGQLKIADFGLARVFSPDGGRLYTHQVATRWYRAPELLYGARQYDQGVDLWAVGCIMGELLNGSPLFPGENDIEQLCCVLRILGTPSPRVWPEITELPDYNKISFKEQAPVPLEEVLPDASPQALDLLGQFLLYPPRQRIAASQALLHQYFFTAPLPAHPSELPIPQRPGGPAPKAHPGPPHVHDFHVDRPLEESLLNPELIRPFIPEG

Row | Target | log2 fold change [1] | log2 fold change [2]
1 | GALE (peptide sequence: MCEDLWR, peptide start residue: 329) (UniProt Q14376) | 0.379 | 
2 | OSBPL3 (peptide sequence: YWSTNAHEIEGTVFDR, peptide start residue: 727) (UniProt Q9H4L5) | -1.33 | 
3 | UniProt O70579 (peptide sequence: NVLSLLHQR, peptide start residue: 249) |  | 0.904
4 | UniProt Q9JI10 (peptide sequence: AGNILLNTEGHAK, peptide start residue: 149) |  | -3.04
5 | UniProt Q5U5V2 (peptide sequence: ENFIWNLK, peptide start residue: 175) |  | -0.924
6 | UniProt Q9CZW4 (peptide sequence: ALDFGNGLQMLGQKPK, peptide start residue: 144) |  | 0.538
7 | UniProt Q9CZW6 (peptide sequence: GASWLGKR, peptide start residue: 64) |  | -0.952
8 | UniProt Q61335 (peptide sequence: QAESASEAAK, peptide start residue: 139) |  | 0.352
9 | UniProt Q91YQ1 (peptide sequence: STVGVDFALK, peptide start residue: 38) |  | 0.602
10 | UniProt Q9QZL0 (peptide sequence: DLKPSNILLDPELHAK, peptide start residue: 143) |  | -1.1
11 | UniProt O88455 (peptide sequence: LLVSGFWGVAR, peptide start residue: 390) |  | 0.757
12 | UniProt Q9DBN5 (peptide sequence: NEKDLEEIPSNVR, peptide start residue: 804) |  | -1.06
13 | UniProt P34928 (peptide sequence: AWFSEAFGK, peptide start residue: 70) |  | 0.496
14 | UniProt Q91Y86 (peptide sequence: MLVIDASKR, peptide start residue: 301) |  | -1.79
15 | UniProt Q61161 (peptide sequence: GLHHLHSQGK, peptide start residue: 123) |  | -1.65
16 | UniProt Q8C5L7 (peptide sequence: NGAQIAEGFR, peptide start residue: 267) |  | 0.659
17 | UniProt P56593 (peptide sequence: FSNFAPLGIPR, peptide start residue: 360) |  | -0.352
18 | UniProt P26149 (peptide sequence: YIPPFNR, peptide start residue: 311) |  | 0.476
19 | UniProt O70589 (peptide sequence: FTSSPGLSTEDLKR, peptide start residue: 48) |  | -2.83
20 | UniProt P41241 (peptide sequence: GSLVDYLR, peptide start residue: 272) |  | -1.06
21 | UniProt Q8R1Z9 (peptide sequence: LSCNHVFHEFCIR, peptide start residue: 249) |  | 1.08
22 | UniProt Q9Z1R3 (peptide sequence: TEGRPDMK, peptide start residue: 115) |  | 1.56
23 | UniProt P97872 (peptide sequence: DSSGGSLVTVR, peptide start residue: 507) |  | -1.1

Row | Target | log2 fold change [1] | log2 fold change [2]
24 | UniProt Q9WUN2 (peptide sequence: VFNNISFLRPVDVQMR, peptide start residue: 39) |  | -2.34
25 | UniProt P47962 (peptide sequence: GAVDGGLSIPHSTK, peptide start residue: 165) |  | 0.536
26 | UniProt O70318 (peptide sequence: RVTPLPFQPQASSHETLNVVEEK, peptide start residue: 654) |  | -0.88
27 | UniProt P34914 (peptide sequence: NWKWSCK, peptide start residue: 471) |  | 0.437
28 | UniProt P35980 (peptide sequence: TNSTFNQVVLK, peptide start residue: 39) |  | 0.658
29 | UniProt O88451 (peptide sequence: LWDQTSSEVK, peptide start residue: 225) |  | -0.709
30 | UniProt Q9Z2W1 (peptide sequence: GSFGEVYK, peptide start residue: 29) |  | -2.09
31 | UniProt Q9DCZ4 (peptide sequence: TQLEENISQLR, peptide start residue: 58) |  | 0.253
32 | UniProt O35493 (peptide sequence: ILGPIPAHMIQK, peptide start residue: 392) |  | -2.87
33 | UniProt Q04899 (peptide sequence: HANIVTLHDLIHTDR, peptide start residue: 176) |  | -3.35
34 | UniProt Q91YH5 (peptide sequence: ALASVLLQDHIR, peptide start residue: 45) |  | 0.309
35 | UniProt P02088 (peptide sequence: DFTPAAQAAFQK, peptide start residue: 122) |  | 0.285
36 | UniProt Q3U214 (peptide sequence: YFLEMQDKLER, peptide start residue: 260) |  | 0.698
37 | UniProt Q8BPM2 (peptide sequence: LLTHTFVGQPGLSR, peptide start residue: 271) |  | -1.27
38 | UniProt P70451 (peptide sequence: NCLVGENNTLK, peptide start residue: 690) |  | -2
39 | UniProt O70293 (peptide sequence: EFCATRPELTR, peptide start residue: 69) |  | -1.23
40 | UniProt A2ALW5 (peptide sequence: WIYNFNIK, peptide start residue: 263) |  | 0.844
41 | UniProt Q61136 (peptide sequence: LNDADPDDKFHCLR, peptide start residue: 739) |  | -1.19
42 | UniProt O35945 (peptide sequence: TVAMQISQK, peptide start residue: 491) |  | -0.312
43 | UniProt Q63932 (peptide sequence: ISELGAGNGGVVTK, peptide start residue: 75) |  | -0.512
44 | UniProt Q9WTK7 (peptide sequence: SMTVVPYLEDLHGR, peptide start residue: 334) |  | 1.41
45 | UniProt Q4LDG0 (peptide sequence: NQPFLGYR, peptide start residue: 501) |  | 0.345
46 | UniProt Q3TLP5 (peptide sequence: GLLPGAGGTQR, peptide start residue: 170) |  | 0.658

Row | Target | log2 fold change [1] | log2 fold change [2]
47 | UniProt P63158 (peptide sequence: HPDASVNFSEFSKKCSER, peptide start residue: 31) |  | -0.395
48 | UniProt Q9WU79 (peptide sequence: ASGGASDGGFSAIK, peptide start residue: 220) |  | 0.201
49 | UniProt O54785 (peptide sequence: GFFGQAIK, peptide start residue: 340) |  | -0.88
50 | UniProt P05132 (peptide sequence: CGKEFTEF, peptide start residue: 344) |  | 2.36
51 | UniProt Q6XUX1 (peptide sequence: SLQDVLLHR, peptide start residue: 640) |  | -1.84
52 | UniProt Q9JHU3 (peptide sequence: HVETGEIVALKK, peptide start residue: 23) |  | -2.31
53 | UniProt P35917 (peptide sequence: VLGHGAFGK, peptide start residue: 850) |  | 1.38
54 | UniProt O70551 (peptide sequence: SAEHYTETALDEIR, peptide start residue: 113) |  | -2.75
55 | UniProt Q04735 (peptide sequence: LEHEEGAPCTAIR, peptide start residue: 154) |  | -2.38
56 | UniProt Q91W52 (peptide sequence: LITTWEK, peptide start residue: 203) |  | 0.417
57 | UniProt Q8C9S4 (peptide sequence: QEIEHLK, peptide start residue: 574) |  | -1.24
58 | UniProt P06728 (peptide sequence: LQLTPYIQR, peptide start residue: 155) |  | 0.346
59 | UniProt Q9D710 (peptide sequence: EFNLNELYQR, peptide start residue: 254) |  | -0.349
60 | UniProt P36552 (peptide sequence: NPYAPTMHFNYR, peptide start residue: 240) |  | -0.601
61 | UniProt P31324 (peptide sequence: LKVVDVIGTK, peptide start residue: 284) |  | 1.51
62 | UniProt P24604 (peptide sequence: ELGSGLFGVVR, peptide start residue: 374) |  | -0.989
63 | UniProt Q99N91 (peptide sequence: GNEYQPSNIK, peptide start residue: 50) |  | 0.323
64 | UniProt Q8BRK8 (peptide sequence: DLKPENVLLDAQMNAK, peptide start residue: 139) |  | -3.83
65 | UniProt Q921S7 (peptide sequence: HFVPWLAR, peptide start residue: 65) |  | 0.415
66 | UniProt Q8BK48 (peptide sequence: DFRPPYVK, peptide start residue: 447) |  | -1.1
67 | UniProt Q6ZWQ0 (peptide sequence: INDRWQHLFDVIGSR, peptide start residue: 5986) |  | 0.927
